Compound activity as filed in PubChem.
cardiac RTF act: cardiac RTF calcium sensitivity activators, primary screen, biochemical, IANBD-TnC fluorescence, EC20 calcium; Troponin I, cardiac muscle (Homo sapiens) + Troponin T, cardiac muscle (Homo sapiens) + …; IANBD-labeled TnC RTF fluorescence at EC20 calcium; 0% EC20 calcium, 100% full calcium; activation, % at 7.2 µM; actives 0.24% (n = 340,000); AID 493008, 2010;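 active means activation above the mean over all tested compounds plus 3 SD, cut at about 30% in these data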;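 further: rise in fluorescence read as greater calcium sensitivity of cardiac thin filaments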
Cardiac RTF inh: cardiac RTF calcium sensitivity inhibitors, primary screen, biochemical, IANBD-TnC fluorescence, EC70 calcium; IANBD-labeled cardiac RTF, Ca2+ fluorescence; inhibition, % at 7.15 µM; actives 0.12% (n = 340,000); AID 493244, 2011;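 active means inhibition above the mean inhibition of all tested compounds plus 3 SD, cut at about 17% in these data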;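 further: assay run at fixed EC70 calcium of 1.6 mM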
GLD-1 TGE inh: GLD-1/TGE RNA complex disruptors, primary screen, biochemical, fluorescence polarization | Female germline-specific tumor suppressor gld-1 (Caenorhabditis elegans), Q17339 | purified GLD-1 + fluorescein TGE RNA | inhibition, % at 5.96 µM | actives 0.44% (n = 320,000);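 active means percent inhibition above a per-plate cutoff, the plate mean of test compounds plus 3 SD, cut at about 30% in these data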
E coli Lon inh: inhibitors of E. coli Lon protease, primary screen, biochemical, fluorescence polarization | P0A9M0 | purified E. coli Lon protease | inhibition, % at 7.94 µM | actives 0.42% (n = 360,000); in the data active means inhibition above about 13%, passing the limit was not always enough
Bcl-xL primary: inhibitors of human Bcl-xL, primary screen, biochemical, fluorescence polarization, HTS; Bcl-2-like protein 1 (Homo sapiens), Q07817; GST-Bcl-xL / FITC-Bim BH3 peptide fluorescence polarization; inhibition, % at 10.9 µM; actives 0.7% (n = 320,000); AID 2129, 2009;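 active means inhibition above the mean of all tested compounds plus 3 SD, cutoff set per campaign, cut at about 30% in these data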;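 further: inhibitors lower millipolarization by displacing the labeled peptide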
Target sequence (Q07817 whole entry, looked up): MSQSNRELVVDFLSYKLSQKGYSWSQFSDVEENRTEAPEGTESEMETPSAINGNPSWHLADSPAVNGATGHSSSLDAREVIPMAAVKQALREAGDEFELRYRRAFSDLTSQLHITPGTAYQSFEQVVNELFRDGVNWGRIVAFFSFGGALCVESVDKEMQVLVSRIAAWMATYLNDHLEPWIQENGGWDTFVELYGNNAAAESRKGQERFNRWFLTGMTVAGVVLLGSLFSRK
A number is an active result; . = inactive; / = no result given; ! = a repeat was not active. Compounds with a hit are over-represented: about 1.2% of the library has one in this group of screens.

SMILES	cardiac RTF act	Cardiac RTF inh	GLD-1 TGE inh	E coli Lon inh	Bcl-xL primary
Cc1ccccc1CNC(=O)CC1C(=O)NCCN1Cc1c(F)cccc1Cl (stereo not given)	.	.	.	.	.
CSC1=NSC2=NC(=O)/C(=C/c3coc4ccccc4c3=O)C(=N)N12	287.5	.	.	.	43.7
O=C(COc1cc(Cl)ccc1Cl)Nc1ccc2c(c1)CCC2	.	.	.	.	.
CCCCC1=CC2=C(c3ccco3)C(=O)C(C)(OC(=O)c3ccc(OC)cc3)C(=O)C2=CN1Cc1ccccc1 (stereo not given)	.	.	44.4	.	37.0
Cc1cccn2c(=O)c3cc(C(=O)NCc4cccnc4)c(=N)n(C(C)C)c3nc12	.	.	.	.	.
Cc1ccc2c(c1)c1c3n2CCN(C(=O)CN2CCN(C)CC2)C3CCC1 (stereo not given)	.	.	.	.	.
Cc1cccc(NC2=C(NCCO)C(=O)c3ccccc3C2=O)c1	.	.	.	.	.
COc1ccc(C2C=C(c3ccc(Br)s3)Nc3ncnn32)cc1OC (stereo not given)	/	/	145.8	/	188.7
Cn1c(N)c(C(=O)Nc2ccccc2)c(=O)[nH]c1=O	/	/	.	/	.
COc1ccc(-n2c(O)c(/C=N/NS(=O)(=O)c3cccc([N+](=O)[O-])c3)c3ccccc3c2=O)cc1OC	33.4	.	.	.	.
O=C1CCC/C(=N\NC(=O)COc2ccc(Cl)cc2)C1	.	.	64.1	.	.
Cc1ccc(S(=O)(=O)c2cc3c(=O)n4ccccc4nc3n(Cc3ccco3)c2=N)cc1	.	.	.	.	38
COc1cc2c(cc1OC)-c1cc(NC3CCCC3)nc(=O)n1CC2	.	.	.	.	.
CC(=O)Nc1ccc(Oc2nc(-c3ccccn3)nc3ccccc23)cc1	.	.	.	.	.
CCCCn1c(-c2ccccc2)nnc1-c1ccccc1	.	.	.	.	.
N=C1/C(=C\c2ccc(OC(=O)c3ccc(F)cc3)cc2)C(=O)N=C2SC(N3CCOCC3)=NN12	.	.	.	.	.
c1csc(C2Nc3cccc4cccc(c34)N2)c1	.	.	.	.	60.5
Cc1ccc(SCCC(=O)Nc2ccccc2Br)cc1	.	.	.	.	.
O=c1cc(CSc2nnc(Nc3ccccc3F)s2)nc2sccn12	.	.	.	.	.
O=C(NC12CC3CC(CC(C3)C1)C2)c1ccc(-c2ccccc2Cl)o1	.	.	.	19	.
O=C(OCCSCCOC(=O)C1CC=CCC1)C1CC=CCC1 (stereo not given)	.	.	/	.	/
Cc1nc(-c2ccc3c(c2)OCCO3)cs1	.	.	.	.	.
COC(=O)c1ccc(/C=C(\C#N)c2nc3ccccc3s2)cc1	.	.	.	.	.
CC1C2C(c3ccccc3)N(C)C(=O)N(C)C2N(C)C(=O)N1C (stereo not given)	.	.	.	.	55.2
COc1ccc(NS(=O)(=O)c2cnc[nH]2)cc1	.	.	.	.	.
SMILES	cardiac RTF act	Cardiac RTF inh	GLD-1 TGE inh	E coli Lon inh	Bcl-xL primary
O=C(O)c1ccc2c(c1)C(=O)N(c1ccccc1-c1ccccc1)C2=O	.	.	.	.	.
CC(=O)c1cccc(NC(=O)COC(=O)CCc2ccc(S(=O)(=O)N3CCOCC3)cc2)c1	.	.	.	.	.
CN1CC=C2C(C#N)=C(N)C(C#N)(C#N)C(c3cccc(Cl)c3Cl)C2C1 (stereo not given)	.	.	68.5	.	83.4
CCCCn1c(-c2cccnc2)nc2cc3[nH]c(=O)c(C(C)C)nc3cc21	.	.	.	.	31.2
CCCN1CC=C2C(C#N)=C(N)C(C#N)(C#N)C(c3cccc(OC)c3OC)C2C1 (stereo not given)	52.5	.	103.7	.	128.8
O=C(CCN1C(=O)/C(=C\c2ccccc2F)SC1=S)Nc1ccc(C(=O)O)c(O)c1	.	.	.	.	.
CC1CCCCN1CCCNC(=O)CN1C(=O)CSc2ccc(S(=O)(=O)N3CCOCC3)cc21 (stereo not given)	.	.	.	.	.
COc1ccc2nc3ccccc3nc2c1	.	.	.	.	35
CN1c2ccccc2C(C)(C)C12C=Nc1c(ccc3ccccc13)O2 (stereo not given)	.	.	.	.	34
CN(C)c1ccc(CC2C(=O)Nc3ccccc32)cc1 (stereo not given)	.	.	.	.	45.8
CCN(Cc1ccncc1)C(=S)Nc1ccc(Cl)cc1	.	.	.	.	.
Oc1ccc(C=Nc2cccc3ncccc23)c(O)c1	.	.	55	.	.
O=C(NCC1CC1)c1cccc2c1C(=O)c1ccc(N3CCCC3)cc1S2(=O)=O	.	.	43.6	.	/
CCOC(=O)CC(=O)CSc1nc2ccc(C)cc2cc1C#N	.	.	83.2	.	.
O=c1cc(CSc2nnc3ccccn23)c2c(ccc3ccccc32)o1	.	.	66	.	76
Cc1ccc(C2C(C#N)=C(N)SC(N)=C2C#N)c(C)c1	80.5	.	.	.	.
N#C/C(=C\c1cccnc1)C(=O)Nc1ccccc1[N+](=O)[O-]	.	.	.	.	34.1
Cc1cccc(N=C2NC(=O)S/C2=C\c2ccco2)c1	.	.	.	.	35
C=CCNc1nc2ccccc2nc1NS(=O)(=O)c1ccc(Cl)cc1	.	.	.	.	.
N#CC1=C(N)SC(N)=C(C#N)C1c1ccoc1	/	/	.	/	67.2
O=C(O)CCNc1ccc(NCCC(=O)O)c2c1C(=O)c1ccccc1C2=O	.	.	77.4	.	114.4
CCOc1ccc(/C=C2\CCCc3c2nc2ccccc2c3C(=O)O)cc1OC	767	.	150	178	176
O=C(COC(=O)c1ccc(Br)o1)NCc1ccc(F)cc1	.	.	.	.	.
CC1OC23CCCCC2C(C#N)(C(=N)O3)C1(C#N)C#N (stereo not given)	.	.	.	.	.
CCC(C)(C)NC(=O)C(c1ccc(F)cc1)N(Cc1cccs1)C(=O)c1cnccn1 (stereo not given)	.	.	.	.	.
O=C(c1ccc2c(c1)CCN2S(=O)(=O)c1ccccc1)N1CCN(c2ccccc2)CC1	.	.	.	.	.
O=C(NCCCO)Nc1ccc2nc(-c3ccco3)c(-c3ccco3)nc2c1	/	/	54	/	120
